Two molecules from ChEMBL document CHEMBL1961873, “Compounds: GSK PKIS; Assays: Nanosyn kinase panel” (2012) can be followed below.

In assay [1] the target is Protein kinase C gamma type (Homo sapiens) (UniProt P05129). To be noted: at 1 µM.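 Further: each value is an averaged percent inhibition of the enzyme.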
The target of assay [2] is T1, Protein kinase C iota type (Homo sapiens) (UniProt P41743).
T1 sequence (whole entry): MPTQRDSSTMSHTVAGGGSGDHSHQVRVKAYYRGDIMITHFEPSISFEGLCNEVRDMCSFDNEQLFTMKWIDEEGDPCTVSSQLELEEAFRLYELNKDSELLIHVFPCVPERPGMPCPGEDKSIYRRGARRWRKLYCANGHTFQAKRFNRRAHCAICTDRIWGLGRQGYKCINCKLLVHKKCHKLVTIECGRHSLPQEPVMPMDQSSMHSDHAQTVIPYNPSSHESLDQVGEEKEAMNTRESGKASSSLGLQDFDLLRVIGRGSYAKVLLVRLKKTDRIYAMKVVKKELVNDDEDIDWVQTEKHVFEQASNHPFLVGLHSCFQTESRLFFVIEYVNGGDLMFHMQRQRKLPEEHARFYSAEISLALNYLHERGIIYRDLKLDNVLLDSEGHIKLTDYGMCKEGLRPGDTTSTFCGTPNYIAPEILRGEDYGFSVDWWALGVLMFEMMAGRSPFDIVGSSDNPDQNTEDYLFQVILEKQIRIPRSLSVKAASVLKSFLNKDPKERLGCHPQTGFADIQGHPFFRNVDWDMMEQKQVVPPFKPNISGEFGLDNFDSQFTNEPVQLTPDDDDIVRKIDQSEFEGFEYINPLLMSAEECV
To be noted: at 0.1 µM.

For assay [3], the target named is T1, Protein kinase C iota type (Homo sapiens). To be noted: at 1 µM.
The target of assay [4] is Protein kinase C theta type (Homo sapiens) (UniProt Q04759). To be noted: at 0.1 µM.
The target is the same in assay [5]. The note with it: at 1 µM.
In assay [6] the target is Protein kinase C beta type (Homo sapiens) (UniProt P05771). The note with it: at 0.1 µM.
Assay [7] shares this target. To be noted: at 1 µM.
The target of assay [8] is T2, Serine/threonine-protein kinase D1 (Homo sapiens) (UniProt Q15139).
T2 sequence (whole entry): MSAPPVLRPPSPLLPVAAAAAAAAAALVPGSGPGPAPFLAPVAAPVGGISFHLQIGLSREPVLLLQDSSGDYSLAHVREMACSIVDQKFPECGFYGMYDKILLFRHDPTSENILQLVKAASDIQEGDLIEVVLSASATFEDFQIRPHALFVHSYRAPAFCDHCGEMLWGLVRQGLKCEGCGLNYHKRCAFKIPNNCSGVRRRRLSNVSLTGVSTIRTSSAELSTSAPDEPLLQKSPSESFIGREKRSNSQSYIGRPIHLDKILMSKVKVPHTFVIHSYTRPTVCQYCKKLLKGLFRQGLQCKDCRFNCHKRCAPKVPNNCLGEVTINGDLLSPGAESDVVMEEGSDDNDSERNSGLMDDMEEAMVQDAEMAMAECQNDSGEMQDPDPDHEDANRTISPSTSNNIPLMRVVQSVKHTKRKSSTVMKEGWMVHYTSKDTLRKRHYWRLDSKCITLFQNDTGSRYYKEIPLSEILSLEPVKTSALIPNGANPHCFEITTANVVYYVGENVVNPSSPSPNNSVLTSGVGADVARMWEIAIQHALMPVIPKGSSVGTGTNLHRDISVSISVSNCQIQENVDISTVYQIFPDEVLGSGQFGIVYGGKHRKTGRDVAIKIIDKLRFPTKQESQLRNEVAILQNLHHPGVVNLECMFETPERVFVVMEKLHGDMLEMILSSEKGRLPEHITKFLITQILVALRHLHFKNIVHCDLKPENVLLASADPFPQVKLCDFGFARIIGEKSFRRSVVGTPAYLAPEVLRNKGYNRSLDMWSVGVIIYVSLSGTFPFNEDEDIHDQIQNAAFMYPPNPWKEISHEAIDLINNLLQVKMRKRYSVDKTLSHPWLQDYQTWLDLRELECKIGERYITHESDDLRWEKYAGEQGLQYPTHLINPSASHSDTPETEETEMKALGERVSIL
To be noted: at 0.1 µM.

For assay [9], the target named is T2, Serine/threonine-protein kinase D1 (Homo sapiens). To be noted: at 1 µM.
Assay [10] deals with T3, Serine/threonine-protein kinase D2 (Homo sapiens) (UniProt Q9BZL6).
T3 sequence (whole entry): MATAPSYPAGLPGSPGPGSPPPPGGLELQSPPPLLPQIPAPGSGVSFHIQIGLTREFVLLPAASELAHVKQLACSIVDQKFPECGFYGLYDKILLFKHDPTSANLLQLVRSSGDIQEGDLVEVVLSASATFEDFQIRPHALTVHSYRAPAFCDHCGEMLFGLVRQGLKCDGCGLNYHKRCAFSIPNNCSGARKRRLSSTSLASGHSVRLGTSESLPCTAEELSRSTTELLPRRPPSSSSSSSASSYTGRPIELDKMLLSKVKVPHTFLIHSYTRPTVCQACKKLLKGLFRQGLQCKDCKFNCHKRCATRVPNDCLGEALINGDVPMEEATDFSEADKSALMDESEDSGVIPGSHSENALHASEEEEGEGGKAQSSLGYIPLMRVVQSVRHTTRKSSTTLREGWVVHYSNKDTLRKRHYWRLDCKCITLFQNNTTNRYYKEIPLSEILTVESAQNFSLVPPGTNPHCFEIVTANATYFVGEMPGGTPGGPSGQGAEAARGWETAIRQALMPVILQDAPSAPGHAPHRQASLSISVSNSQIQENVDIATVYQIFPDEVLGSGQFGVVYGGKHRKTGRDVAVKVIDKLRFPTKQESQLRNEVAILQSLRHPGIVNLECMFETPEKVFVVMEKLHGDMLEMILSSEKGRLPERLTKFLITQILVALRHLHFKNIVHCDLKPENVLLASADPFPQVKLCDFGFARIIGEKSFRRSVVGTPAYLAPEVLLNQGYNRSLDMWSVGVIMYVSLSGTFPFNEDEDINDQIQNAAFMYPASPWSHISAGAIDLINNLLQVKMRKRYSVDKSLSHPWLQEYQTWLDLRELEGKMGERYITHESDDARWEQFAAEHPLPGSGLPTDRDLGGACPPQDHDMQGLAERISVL
The note with it: at 0.1 µM.

The target in assay [11] is T3, Serine/threonine-protein kinase D2 (Homo sapiens). The note with it: at 1 µM.
Assay [12] has as its target T4, Serine/threonine-protein kinase D3 (Homo sapiens) (UniProt O94806).
T4 sequence (whole entry): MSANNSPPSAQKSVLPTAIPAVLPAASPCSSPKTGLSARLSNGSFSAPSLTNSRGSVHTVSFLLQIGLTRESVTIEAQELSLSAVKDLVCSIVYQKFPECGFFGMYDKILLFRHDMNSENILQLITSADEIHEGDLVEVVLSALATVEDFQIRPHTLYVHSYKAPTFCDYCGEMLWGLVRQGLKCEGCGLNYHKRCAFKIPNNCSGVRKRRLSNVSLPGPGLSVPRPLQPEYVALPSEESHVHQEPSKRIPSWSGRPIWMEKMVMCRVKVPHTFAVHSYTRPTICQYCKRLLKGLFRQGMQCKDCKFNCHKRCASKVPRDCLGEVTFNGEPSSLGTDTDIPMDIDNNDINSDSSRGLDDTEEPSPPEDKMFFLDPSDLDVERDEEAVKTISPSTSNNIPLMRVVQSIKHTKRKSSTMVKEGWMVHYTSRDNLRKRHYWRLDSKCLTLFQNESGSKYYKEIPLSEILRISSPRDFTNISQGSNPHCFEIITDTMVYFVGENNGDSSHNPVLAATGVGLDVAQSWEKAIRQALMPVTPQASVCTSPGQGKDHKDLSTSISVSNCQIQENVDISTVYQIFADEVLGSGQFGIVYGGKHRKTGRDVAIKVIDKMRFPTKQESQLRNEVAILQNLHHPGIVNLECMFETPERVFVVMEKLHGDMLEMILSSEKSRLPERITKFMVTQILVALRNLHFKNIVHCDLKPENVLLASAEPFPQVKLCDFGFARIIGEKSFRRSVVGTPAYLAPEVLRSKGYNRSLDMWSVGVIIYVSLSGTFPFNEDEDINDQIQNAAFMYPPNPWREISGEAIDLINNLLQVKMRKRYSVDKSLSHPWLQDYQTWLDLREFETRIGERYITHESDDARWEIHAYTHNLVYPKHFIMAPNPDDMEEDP
The note with it: at 0.1 µM.

The target of assay [13] is T4, Serine/threonine-protein kinase D3 (Homo sapiens). The note with it: at 1 µM.
For assay [14], the target named is T5, cGMP-dependent protein kinase 1 (Homo sapiens) (UniProt Q13976).
T5 sequence (whole entry): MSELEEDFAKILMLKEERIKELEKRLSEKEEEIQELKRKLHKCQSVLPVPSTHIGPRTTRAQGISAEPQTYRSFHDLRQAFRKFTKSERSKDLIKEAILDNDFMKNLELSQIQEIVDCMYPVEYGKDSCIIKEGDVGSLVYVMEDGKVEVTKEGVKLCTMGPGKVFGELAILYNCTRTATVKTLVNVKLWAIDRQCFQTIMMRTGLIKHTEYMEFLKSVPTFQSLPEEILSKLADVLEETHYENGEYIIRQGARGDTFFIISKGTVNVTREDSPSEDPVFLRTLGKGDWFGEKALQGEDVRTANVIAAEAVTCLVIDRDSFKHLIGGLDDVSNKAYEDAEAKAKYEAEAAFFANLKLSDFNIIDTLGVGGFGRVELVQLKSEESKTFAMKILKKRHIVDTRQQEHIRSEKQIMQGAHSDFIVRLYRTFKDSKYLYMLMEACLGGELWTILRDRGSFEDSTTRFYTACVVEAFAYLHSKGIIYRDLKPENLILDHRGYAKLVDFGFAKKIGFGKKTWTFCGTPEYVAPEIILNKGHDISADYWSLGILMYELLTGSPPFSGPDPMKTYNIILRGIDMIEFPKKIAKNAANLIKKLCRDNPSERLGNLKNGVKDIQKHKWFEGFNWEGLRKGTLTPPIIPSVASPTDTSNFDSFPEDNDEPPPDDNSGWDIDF
To be noted: at 0.1 µM.

Assay [15] deals with T5, cGMP-dependent protein kinase 1 (Homo sapiens). The note with it: at 1 µM.
Assay [16] concerns the target T6, cGMP-dependent protein kinase 2 (Homo sapiens) (UniProt Q13237).
T6 sequence (whole entry): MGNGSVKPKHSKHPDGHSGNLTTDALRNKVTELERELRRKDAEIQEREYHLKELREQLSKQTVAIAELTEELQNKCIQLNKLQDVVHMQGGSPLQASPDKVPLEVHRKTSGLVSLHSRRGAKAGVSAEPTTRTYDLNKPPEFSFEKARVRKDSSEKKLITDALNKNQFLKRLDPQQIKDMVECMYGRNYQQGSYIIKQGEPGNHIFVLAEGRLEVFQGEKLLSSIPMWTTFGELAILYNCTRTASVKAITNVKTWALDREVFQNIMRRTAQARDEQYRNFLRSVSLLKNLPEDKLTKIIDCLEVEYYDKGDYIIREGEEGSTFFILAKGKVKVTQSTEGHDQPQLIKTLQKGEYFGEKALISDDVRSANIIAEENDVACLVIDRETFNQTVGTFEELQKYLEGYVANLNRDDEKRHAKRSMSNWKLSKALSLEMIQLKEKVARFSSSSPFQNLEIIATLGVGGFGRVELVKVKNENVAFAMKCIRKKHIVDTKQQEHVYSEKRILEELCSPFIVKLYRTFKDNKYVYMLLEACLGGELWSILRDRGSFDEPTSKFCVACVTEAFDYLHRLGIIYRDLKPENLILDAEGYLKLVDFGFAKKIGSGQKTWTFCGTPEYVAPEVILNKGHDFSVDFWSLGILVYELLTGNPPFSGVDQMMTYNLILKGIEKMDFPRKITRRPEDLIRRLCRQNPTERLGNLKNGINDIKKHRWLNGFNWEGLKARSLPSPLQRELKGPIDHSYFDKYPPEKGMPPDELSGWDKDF
The note with it: at 0.1 µM.

The target in assay [17] is T6, cGMP-dependent protein kinase 2 (Homo sapiens). To be noted: at 1 µM.
In assay [18] the target is T7, cAMP-dependent protein kinase catalytic subunit PRKX (Homo sapiens) (UniProt P51817).
T7 sequence (whole entry): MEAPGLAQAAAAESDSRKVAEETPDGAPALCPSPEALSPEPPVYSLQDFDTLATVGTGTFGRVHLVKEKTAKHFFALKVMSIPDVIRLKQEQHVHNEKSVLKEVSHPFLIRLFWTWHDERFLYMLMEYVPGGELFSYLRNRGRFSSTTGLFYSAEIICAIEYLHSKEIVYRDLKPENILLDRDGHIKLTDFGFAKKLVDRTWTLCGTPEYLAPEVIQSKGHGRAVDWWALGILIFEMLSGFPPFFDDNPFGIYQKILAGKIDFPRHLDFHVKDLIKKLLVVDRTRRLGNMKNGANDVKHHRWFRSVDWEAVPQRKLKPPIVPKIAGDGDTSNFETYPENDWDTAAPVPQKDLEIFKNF
To be noted: at 0.1 µM.

Assay [19] has as its target T7, cAMP-dependent protein kinase catalytic subunit PRKX (Homo sapiens). To be noted: at 1 µM.
Assay [20] addresses Rho-associated protein kinase 1 (Homo sapiens) (UniProt Q13464). To be noted: at 0.1 µM.

The inhibition is the change of the read-out against control, counted positive when it falls.

The structures appear in SMILES notation.

Protein kinase C theta type (Homo sapiens), sequence (Q04759 whole entry, looked up): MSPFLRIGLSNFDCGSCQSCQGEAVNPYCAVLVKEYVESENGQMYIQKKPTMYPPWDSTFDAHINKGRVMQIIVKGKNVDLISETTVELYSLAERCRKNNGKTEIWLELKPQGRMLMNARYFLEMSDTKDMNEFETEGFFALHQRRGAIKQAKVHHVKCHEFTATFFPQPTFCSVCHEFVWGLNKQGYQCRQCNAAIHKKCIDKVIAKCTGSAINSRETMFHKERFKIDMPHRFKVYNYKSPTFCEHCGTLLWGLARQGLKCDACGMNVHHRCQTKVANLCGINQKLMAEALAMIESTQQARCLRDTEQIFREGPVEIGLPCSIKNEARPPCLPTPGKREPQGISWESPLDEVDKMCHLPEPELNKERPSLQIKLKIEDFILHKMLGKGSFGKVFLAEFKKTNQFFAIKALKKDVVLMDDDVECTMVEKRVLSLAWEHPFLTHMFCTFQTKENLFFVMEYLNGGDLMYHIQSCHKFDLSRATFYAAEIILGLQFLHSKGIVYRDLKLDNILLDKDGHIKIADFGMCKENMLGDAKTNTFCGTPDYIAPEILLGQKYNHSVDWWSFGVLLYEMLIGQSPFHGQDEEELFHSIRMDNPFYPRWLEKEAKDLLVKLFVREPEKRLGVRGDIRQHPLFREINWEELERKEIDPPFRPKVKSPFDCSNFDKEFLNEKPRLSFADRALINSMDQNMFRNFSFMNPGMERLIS
Protein kinase C beta type (Homo sapiens), sequence (P05771 2-671 limits assumed): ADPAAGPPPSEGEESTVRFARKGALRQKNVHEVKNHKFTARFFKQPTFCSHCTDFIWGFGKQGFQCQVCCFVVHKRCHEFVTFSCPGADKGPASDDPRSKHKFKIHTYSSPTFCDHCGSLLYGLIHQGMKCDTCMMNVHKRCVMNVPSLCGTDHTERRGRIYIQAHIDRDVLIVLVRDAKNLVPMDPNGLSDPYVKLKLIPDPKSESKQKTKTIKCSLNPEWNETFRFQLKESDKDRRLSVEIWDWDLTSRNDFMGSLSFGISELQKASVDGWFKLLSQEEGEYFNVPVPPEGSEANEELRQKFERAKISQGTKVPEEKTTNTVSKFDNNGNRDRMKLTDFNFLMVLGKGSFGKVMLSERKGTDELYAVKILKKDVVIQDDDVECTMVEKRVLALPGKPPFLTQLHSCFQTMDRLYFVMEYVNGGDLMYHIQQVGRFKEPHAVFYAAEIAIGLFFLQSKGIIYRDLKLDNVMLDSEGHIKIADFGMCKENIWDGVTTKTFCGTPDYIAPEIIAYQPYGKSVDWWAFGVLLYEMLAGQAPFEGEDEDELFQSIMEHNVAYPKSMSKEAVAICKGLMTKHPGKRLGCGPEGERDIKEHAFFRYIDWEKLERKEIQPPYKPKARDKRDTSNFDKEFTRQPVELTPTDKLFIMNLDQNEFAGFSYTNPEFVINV
Rho-associated protein kinase 1 (Homo sapiens), sequence (Q13464 2-1354 limits assumed): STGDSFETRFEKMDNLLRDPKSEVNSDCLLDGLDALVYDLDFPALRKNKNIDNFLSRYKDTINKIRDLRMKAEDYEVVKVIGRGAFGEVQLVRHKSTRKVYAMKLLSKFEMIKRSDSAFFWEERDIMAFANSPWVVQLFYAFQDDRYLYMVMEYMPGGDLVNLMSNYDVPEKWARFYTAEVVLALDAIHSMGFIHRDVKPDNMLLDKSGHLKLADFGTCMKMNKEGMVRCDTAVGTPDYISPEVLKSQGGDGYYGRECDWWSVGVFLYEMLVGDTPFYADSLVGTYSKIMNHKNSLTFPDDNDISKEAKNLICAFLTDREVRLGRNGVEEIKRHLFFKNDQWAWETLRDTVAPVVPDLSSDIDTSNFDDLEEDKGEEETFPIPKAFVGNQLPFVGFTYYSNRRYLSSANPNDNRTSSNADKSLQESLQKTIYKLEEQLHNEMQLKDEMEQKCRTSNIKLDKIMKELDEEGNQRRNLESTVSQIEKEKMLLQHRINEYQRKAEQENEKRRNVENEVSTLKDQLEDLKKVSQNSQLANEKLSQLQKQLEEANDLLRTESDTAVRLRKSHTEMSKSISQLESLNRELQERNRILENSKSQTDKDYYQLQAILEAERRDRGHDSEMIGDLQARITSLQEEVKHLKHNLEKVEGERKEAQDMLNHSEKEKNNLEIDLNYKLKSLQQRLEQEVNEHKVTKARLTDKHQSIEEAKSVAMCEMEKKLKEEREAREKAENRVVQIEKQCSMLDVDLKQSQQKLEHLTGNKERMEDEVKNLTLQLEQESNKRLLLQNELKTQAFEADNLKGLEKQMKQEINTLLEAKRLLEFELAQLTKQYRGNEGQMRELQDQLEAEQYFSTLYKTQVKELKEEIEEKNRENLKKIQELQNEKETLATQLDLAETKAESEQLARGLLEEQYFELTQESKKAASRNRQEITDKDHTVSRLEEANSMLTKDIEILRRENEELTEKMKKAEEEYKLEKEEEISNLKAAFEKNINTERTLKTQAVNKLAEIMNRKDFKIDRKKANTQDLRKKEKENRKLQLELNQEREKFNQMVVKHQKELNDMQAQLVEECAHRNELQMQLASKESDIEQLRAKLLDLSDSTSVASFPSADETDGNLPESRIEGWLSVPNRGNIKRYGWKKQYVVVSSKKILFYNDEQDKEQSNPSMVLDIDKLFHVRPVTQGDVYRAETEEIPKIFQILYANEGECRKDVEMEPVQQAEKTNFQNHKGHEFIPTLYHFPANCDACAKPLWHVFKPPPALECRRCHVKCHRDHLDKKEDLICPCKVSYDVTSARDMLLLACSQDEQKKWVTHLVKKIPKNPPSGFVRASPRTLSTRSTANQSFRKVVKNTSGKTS

Consider `CS(=O)(=O)CCNCc1ccc(-c2ccc3ncnc(Nc4ccc(OCc5cccc(C(F)(F)F)c5)cc4)c3c2)o1`, for which the inhibition is -0.26% in assay [1]; 2.37% in assay [2]; 2.7% in [3]; 2.36% in assay [4]; 5.13% in [5]; 1.56% in assay [6]. Moreover, the inhibition was determined as 3.15% in [7]; 4.62% in assay [8]; 6.2% in assay [9]; 5.3% in [10]; 4.34% in assay [11]; 5.01% in [12]. The inhibition was 5.61% in assay [13]; 3.52% in assay [14]; 4.77% in assay [15]; 2.31% in assay [16]; 6.67% in [17]; 2.61% in [18]. Also, the values for the inhibition in assay [19] and in assay [20] were 1.41% and 2.09%, respectively.

Consider `Cc1nnc(-c2cccc(-c3ccc(C(=O)NCC4CC4)cc3)c2)o1`, for which the inhibition in [1] was determined as 5.25%; in assay [2], 2.19%; in [3], 1.94%; in [4] it was 3.27%; in [5], 5.18%; in assay [6], 1.13%. In addition, the inhibition in assay [7] was 2.65%; in assay [8] it was 4.9%; in assay [9], 9.11%; in assay [10] it was 5.08%; in assay [11], 7.93%; in assay [12], 6.14%. Besides, the inhibition in assay [13] was determined as 7.35%; in [14], 3.58%; in assay [15], 5.43%; in assay [16] it was 3.23%; in assay [17], 3.44%; in assay [18] it was 3.54%. In addition, the inhibition stood at 4.63% in assay [19] and 0.97% in [20].
